RE007 growth inh – qHTS Assay for Inhibitors of the HIV-1 protein Vpr. S. pombe RE007 Vpr strain, BacTiter-Glo ATP luminescence, 24 h. Potency, µM (highest dose often 92.2 µM), inactives show top-dose activity change, negative = less growth, usual class: inhibitors. actives 0.21% (n = 360,000). AID 651644, 2012; active = well fitted falling curve with a large enough effect; inconclusive = small, poorly fitted or top-dose-only effect; inactive = no such curve, though single readings can be large or run the other way; also: potency is read from the fitted curve at half-maximal effect; % is scaled to controls: 0 for no effect and ±100 for the full control effect; nearly all actives have a fitted effect of over 50% in size
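Fission yeast RE007 carrying one integrated HIV-1 vpr copy, seeded at OD 0.01 in PMG+AL medium with 23 nL pinned compound. Grown 24 h at 30 degrees; viability read by BacTiter-Glo luminescence after 5 min.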
CHX counter – Cycloheximide Counterscreen for Small Molecule Inhibitors of Shiga Toxin; actives 12% (n = 300,000); max response, %; cell reporter, cycloheximide protein synthesis inhibition counterscreen; in the data active = max response mostly above about 13%, no sharp cut-off; inactive = mostly below about 14%; also: read at 38.3 µM for the half of the compounds with a filed dose; 0% is about no effect
Shiga inhibitor – A qHTS for Small Molecule Inhibitors of Shiga Toxin | Vero cells, Shiga toxin protein synthesis inhibition reporter | inhibition, % at 38.7 µM | actives 9.2% (n = 290,000) | AID 2315, 2010; in the data active = inhibition mostly above about 28%, no sharp cut-off; inactive = mostly below about 43%; also: 0% is about no effect
Tb PYK inh – qHTS of Trypanosoma Brucei Inhibitors; AID 624173, 2012; actives 0.12% (n = 410,000); TbPYK enzyme, Kinase-Glo Plus ATP luminescence, 45 min; Potency, µM (highest dose often 76.8 µM), for inactives: top-dose activity, negative = inhibition, usual class: inhibitors; also: potency is read from the fitted curve at half-maximal effect; % is scaled to controls: 0 for no effect and ±100 for the full control effect; nearly all actives have a fitted effect of over 50% in size
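Screened from lowest to highest concentration, compounds were pinned into TbPYK/substrate mixtures, and ADP (130 uM final) was added. Plates sat at room temperature for 45 min prior to Kinase-Glo Plus detection by luminescence.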
LmPK inh – qHTS Assay for Inhibitors of Leishmania Mexicana Pyruvate Kinase (LmPK). AID 1721, 2009. Q27686. actives 0.37% (n = 290,000). purified LmPK, Kinase-Glo ATP luminescence, 1 h. Potency, µM (series often up to 57.5 µM), inactives show at the top dose activity change, negative = inhibition, actives largely listed as inhibitors; also: potency is read from the fitted curve at half-maximal effect; % is scaled to controls: 0 for no effect and ±100 for the full control effect
Target sequence (Q27686 whole entry, looked up): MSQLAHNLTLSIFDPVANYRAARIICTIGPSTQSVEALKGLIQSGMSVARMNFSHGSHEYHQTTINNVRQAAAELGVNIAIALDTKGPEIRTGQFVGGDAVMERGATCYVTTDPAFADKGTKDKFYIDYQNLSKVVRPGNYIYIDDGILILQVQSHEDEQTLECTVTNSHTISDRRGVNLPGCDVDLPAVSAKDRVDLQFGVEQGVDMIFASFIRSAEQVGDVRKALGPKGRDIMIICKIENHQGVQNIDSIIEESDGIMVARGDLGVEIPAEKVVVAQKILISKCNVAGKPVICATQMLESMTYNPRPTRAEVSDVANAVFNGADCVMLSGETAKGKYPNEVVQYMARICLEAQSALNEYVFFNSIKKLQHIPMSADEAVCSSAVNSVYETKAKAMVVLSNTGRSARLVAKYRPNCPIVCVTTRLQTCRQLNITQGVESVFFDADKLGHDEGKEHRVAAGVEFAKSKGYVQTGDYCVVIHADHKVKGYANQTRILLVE
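Kinase-Glo luminescence read after 1 h RT reaction of 0.1 nM LmPK with 0.5 mM PEP and 0.1 mM ADP. Activity scaled between uninhibited and enzyme-free controls.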
FBPA Giardia inh – qHTS Assay for Inhibitors of Fructose-1,6-bisphosphate Aldolase from Giardia Lamblia. A8B2U2. purified Giardia FBPA. Potency, µM (highest dose often 59.6 µM), for inactives: top-dose activity, negative = inhibition, most hits filed as inhibitors. actives 0.71% (n = 290,000). AID 2451, 2010; also: potency is read from the fitted curve at half-maximal effect; % is scaled to controls: 0 for no effect and ±100 for the full control effect; nearly all actives have a fitted effect of over 55% in size
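Giardia FBPA (40 nM reagent) was preincubated 10 min at RT with compound (up to 57.5 uM final), then substrate plus GAPDH/TPI/NAD/arsenate coupling system with diaphorase/resazurin was added; resorufin fluorescence (525/598 nm) was read after 20 min.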
An asterisk follows results filed as active; ? = inconclusive; . = no result given; + = active, no number; [ ] = dose if it differs, or a comment. Only a selection was taken, and hits are over-represented in it overall. Unless noted, calls follow the shape of the dose curve; as a rule, active = well fitted curve in the direction sought with a large enough effect; inconclusive = small, poorly fitted or top-dose-only effect, or another doubt; inactive = no such curve, though single readings can be large; an effect the other way counts as inactive or inconclusive.

SMILES	RE007 growth inh	CHX counter	Shiga inhibitor	Tb PYK inh	LmPK inh	FBPA Giardia inh
COc1cccc(C(=O)NN2CC(O)=C(c3nc4ccccc4s3)C2=N)c1	-15.5%	-2.3	-12.6	-6.6%	1.6%	2.5%
CCCc1ccc(-c2cc(C(=O)Nc3ccc([N+](=O)[O-])cn3)c3ccccc3n2)cc1	4.5%	21.4*	16.8*	-3.9%	-0.9%	-0.1%
CC(=O)N(C)/C=C1\Sc2ccccc2C1=O	?	16.6*	41.9	0.7%	9.8%	8.0%
Cc1noc(C)c1-c1ccc2ncnc(NCc3ccc(C(F)(F)F)o3)c2c1	.	12.5	15.9	.	.	-0.2%
COc1cccc(C2=NC(C)(C)NC(c3ccccc3O)C2)c1 (stereo not given)	?	33.9*	56.0*	12.4%	-5.0%	4.3%
CCOC(=O)c1ccc(N=C2SC(C(=O)NC)CC(=O)N2Cc2ccc(F)cc2)cc1 (stereo not given)	-17.8%	7.4	12.3	3.3%	5.6%	3.1%
Cn1c(=O)c(C(=O)COC(=O)c2cc(-c3ccco3)nc3ccccc23)c(N)n(CC2CC2)c1=O	.	21.9*	31.0	.	5.1%	-23.9%
O=C(O)Cc1cc(F)c(S(=O)(=O)N2CCN(S(=O)(=O)c3ccc4c(c3)OCCO4)CC2)cc1F	.	-7.3	-4.6	.	.	.
CCCCCCN(C(=O)CCCCCN1C(=O)NC(c2ccc([N+](=O)[O-])cc2)C(C(=O)OCc2ccccc2)=C1C)C(C(=O)NCCCC)C1CCCCC1 (stereo not given)	4.3%	.	.	0.1%	.	.
Cc1nn(CC(=O)N(C)Cc2ccccc2)c(=O)c2cccn12	15.1%	15.1	46.1*	0.0%	-7.9%	.
Cc1ccccc1-n1nnnc1SCc1ncc(-c2ccccc2)o1	0.4%	7.9	-2.1	-9.6%	4.4%	-9.9%
CCOC(=O)c1ccc(N2C(=O)c3n[nH]c(C)c3C2c2ccc(OC)c(OC)c2)cc1 (stereo not given)	-4.3%	3.6	-15.5	-5.6%	16.9%	25.8%
O=c1c(CCc2ccccc2)nc2cnc(N3CCOCC3)nc2n1-c1ccccc1	.	.	.	.	.	12.0%
COc1ccccc1NC(=O)C1=C(C)Nc2nc(-c3ccco3)nn2C1c1cccc(C)c1 (stereo not given)	.	.	.	-6.3%	.	.
CCOc1ccccc1CN1CCN(S(=O)(=O)c2ccccc2)CC1	.	.	.	7.5%	.	.
CCN(CC)c1ccc(/C=N/NC(=O)CNC(=O)c2ccccn2)cc1	9.3%	12.3	83.5	0.6%	-0.4%	2.7%
COC(=O)c1ccc(/C=C/C(=O)c2cccc(OC)c2)cc1	-21.1%	69.8*	51.6*	-12.9%	-20.3%	0.2%
COc1ccc(CNC(=O)c2ccc3c(c2)N(Cc2cc(C)ccc2C)C(=O)CS3)cc1	.	.	.	1.7%	.	.
CCc1ccc(-c2csc3nc[nH]c(=O)c23)cc1	3.7%	22.5*	15.3	-2.5%	-2.5%	-5.3%
O=C(Nc1ccc(F)cc1F)c1csc(-c2cccs2)n1	3.9%	47.7*	117.6*	-0.4%	-4.7%	0.1%
Cc1ccc2nc(NC(=O)CN(C)S(=O)(=O)c3ccc(Br)s3)sc2c1	-8.4%	26.1*	32.2	1.4%	0.3%	-3.3%
O=C(CSc1cn(CCNC(=O)c2ccccc2)c2ccccc12)NCc1ccco1	9.9%	36.1*	52.7*	5.0%	9.3%	-11.2%
COc1ccccc1NC(=O)CCn1c(=S)oc2ccccc21	2.1%	-1.6	8.6	1.6%	-1.9%	6.8%
COc1cccc(/C=N/Nc2nc3ccccc3n3cnnc23)c1	14.5%	-1.7	18.1	-1.3%	3.5%	-20.6%
Cc1cc(NC(=O)c2nn3cccnc3c2Cl)no1	3.6%	40.3*	34.5*	-0.2%	-12.1%	-8.1%
SMILES	RE007 growth inh	CHX counter	Shiga inhibitor	Tb PYK inh	LmPK inh	FBPA Giardia inh
O=C(NC1CC(=O)N(c2ccc(F)cc2)C1)c1cc2ccccc2o1 (stereo not given)	.	.	.	1.1%	.	.
CCC(=O)N1CCN(c2ccc(NC(=O)c3ccc([N+](=O)[O-])o3)cc2)CC1	-27.6%	21.4*	32.7*	-2.6%	-2.5%	-18.8%
Cc1cnc(NC(=O)c2sc(Nc3ccccc3)nc2N)o1	-4.6%	28.2*	90.1*	-3.0%	-1.9%	-3.5%
COCCNC(=O)C(c1ccncc1)N(Cc1ccccc1)C(=O)Cn1nnc2ccccc21 (stereo not given)	-14.9%	33.3*	42.2*	6.0%	8.6%	1.8%
CCOC(=O)c1ccc(NC(=S)NC(=O)COc2ccccc2)cc1	7.9%	54.7*	-3.3	-8.6%	0.1%	-8.8%
N#Cc1ccc(CS(=O)(=O)c2nnnn2C2CCCCC2)cc1	.	.	.	.	.	2.2%
CC(=O)c1ccc(NC(=O)Cc2ccsc2)cc1	-14.2%	30.0*	69.0*	-2.8%	1.7%	4.2%
CC(C)(C)OC(=O)N1CSC[C@H]1C(=O)NC[C@H](CC(=O)O)c1ccc(Cl)cc1	20.0%	2.3	5.4	3.8%	-4.3%	9.1%
Cc1ccc2oc(C(=O)N3CCCCCC3)c(C)c2c1	-10.4%	70.6*	110.1*	-18.5%	-1.4%	.
O=C(N/N=C/c1c(-c2ccccc2)[nH]c2ccccc12)c1cccnc1	-3.6%	26.6*	64.6*	1.8%	-0.8%	-3.3%
C/C(=N\NC(=O)c1c(Cl)cnn1C)c1ccc(NC(=O)c2ccc(Br)o2)cc1	-14.3%	40.5*	57.0*	-3.6%	-4.1%	.
CCOCC(O)CNC(=O)c1ccc2nc(Cc3ccc(OC)c(OC)c3)oc2c1 (stereo not given)	-16.6%	2.3	9.9	-6.4%	2.1%	8.1%
Clc1nssc1=Nc1ccccc1	?	12.1	-2.9	?	-17.5%	?
COc1cccc(NC(=O)Nc2nccc(C)n2)c1	-5.6%	38.2*	72.4*	5.5%	-21.7%	0.4%
COc1ccccc1C1NC(=O)c2n[nH]c(-c3cccs3)c21 (stereo not given)	.	.	.	-2.6%	.	.
CC1CN=C(NCc2ccccc2Cl)S1 (stereo not given)	-18.1%	24.6*	41.8*	2.3%	0.1%	12.6%
Cc1cc(C)nc(-n2nc(C)c(Sc3ccc(F)cc3)c2N)n1	-5.7%	38.8*	100.4*	?	-18.3%	-9.0%
Cc1ccc(C(=O)c2sc3nc4c(cc3c2N)CCC4)cc1	1.7%	47.1*	+	-9.6%	-0.2%	0.0%
COc1ccc2c(c1)S(=O)(=O)c1ccccc1N2	6.4%	-2.1	-3.8	-0.7%	-0.7%	-4.9%
CCc1ccc(C2c3c(-c4cc(C)ccc4O)n[nH]c3C(=O)N2Cc2cccnc2)cc1 (stereo not given)	.	.	.	3.3%	.	.
CC(C)[C@@H](CO)NS(=O)(=O)c1ccc(Br)cc1F	4.5%	.	.	-2.3%	.	.

Compound activity deposited in PubChem BioAssay by National Center for Advancing Translational Sciences (NCATS).
